Source: PubChem BioAssay (NCATS)
Inconclusive results are not listed. The source made the active and inactive calls. Calls come from the whole dose curve; as a rule, active = well fitted curve in the direction sought with a large enough effect; inconclusive = small, poorly fitted or top-dose-only effect, or another doubt; inactive = no such curve, though single readings can be large; an effect the other way counts as inactive or inconclusive.

Legend:
[1] = target: Rap guanine nucleotide exchange factor 3 (Homo sapiens) (UniProt O95398); experiment: Confirmatory qHTS for agonist of cAMP-regulated guanine nucleotide exchange factor 3 (EPAC1) (AID 1645881);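 note: EPAC1 catalysed release of BODIPY-GDP from Rap1B seen as fluorescence loss; nearly all actives have a fitted effect of over 75% in size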
[2] = target: Rap guanine nucleotide exchange factor 4 (Homo sapiens) (UniProt Q8WZA2); experiment: Confirmatory qHTS for agonist of cAMP-regulated guanine nucleotide exchange factor 4 (EPAC2) (AID 1645884);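 note: nucleotide exchange releases bodipy-GDP from Rap1 and this lowers its fluorescence; nearly all actives have a fitted effect of over 65% in size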
[3] = target: Rap guanine nucleotide exchange factor 3 (Homo sapiens) (UniProt O95398); experiment: Counterscreen qHTS for antagonist of cAMP-regulated guanine nucleotide exchange factor 3 (EPAC1) (AID 1645888);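 note: fluorescence loss as bound BODIPY-GDP is released from Rap1B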
In short: (§1)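 Measured: fluorescence of BODIPY-GDP bound to Rap1B, which falls as exchange proceeds. Conditions include 50 uM competing GDP, 5 and 30 min reads, and a later cAMP challenge for antagonist detection.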

[4] = target: Rap guanine nucleotide exchange factor 3 (Homo sapiens) (UniProt O95398); experiment: Counterscreen qHTS for agonist of cAMP-regulated guanine nucleotide exchange factor 3 (EPAC1) (AID 1645889); note: nearly all actives have a fitted effect of over 40% in size
In short: as §1

Measured: Potency

Chain of Rap guanine nucleotide exchange factor 4 (Homo sapiens) (Q8WZA2 whole entry, looked up): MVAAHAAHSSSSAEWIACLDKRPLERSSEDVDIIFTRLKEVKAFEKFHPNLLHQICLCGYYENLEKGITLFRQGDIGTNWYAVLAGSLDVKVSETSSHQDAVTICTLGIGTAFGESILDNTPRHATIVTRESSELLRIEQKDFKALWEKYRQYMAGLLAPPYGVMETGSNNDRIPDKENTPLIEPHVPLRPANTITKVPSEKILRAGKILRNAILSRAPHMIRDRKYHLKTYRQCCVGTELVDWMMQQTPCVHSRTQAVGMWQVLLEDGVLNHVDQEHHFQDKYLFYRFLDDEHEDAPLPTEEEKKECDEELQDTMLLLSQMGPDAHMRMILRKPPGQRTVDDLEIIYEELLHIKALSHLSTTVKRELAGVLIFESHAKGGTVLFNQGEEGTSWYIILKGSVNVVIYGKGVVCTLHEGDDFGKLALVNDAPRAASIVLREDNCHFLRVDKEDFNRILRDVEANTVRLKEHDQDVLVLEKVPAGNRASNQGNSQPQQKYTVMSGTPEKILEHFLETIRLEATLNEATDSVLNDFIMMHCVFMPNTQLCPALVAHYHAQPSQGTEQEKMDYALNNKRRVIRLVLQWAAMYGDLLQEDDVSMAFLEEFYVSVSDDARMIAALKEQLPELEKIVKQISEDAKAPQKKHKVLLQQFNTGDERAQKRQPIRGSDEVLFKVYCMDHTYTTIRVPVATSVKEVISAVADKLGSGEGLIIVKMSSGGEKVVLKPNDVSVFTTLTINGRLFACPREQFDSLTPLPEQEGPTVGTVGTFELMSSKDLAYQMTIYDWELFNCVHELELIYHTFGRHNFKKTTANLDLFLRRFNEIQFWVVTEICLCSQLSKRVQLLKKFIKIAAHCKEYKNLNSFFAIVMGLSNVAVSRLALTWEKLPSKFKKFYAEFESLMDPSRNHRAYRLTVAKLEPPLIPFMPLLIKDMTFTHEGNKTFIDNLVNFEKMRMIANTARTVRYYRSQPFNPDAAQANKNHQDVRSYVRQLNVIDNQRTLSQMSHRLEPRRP
Chain of Rap guanine nucleotide exchange factor 3 (Homo sapiens) (O95398 whole entry, looked up): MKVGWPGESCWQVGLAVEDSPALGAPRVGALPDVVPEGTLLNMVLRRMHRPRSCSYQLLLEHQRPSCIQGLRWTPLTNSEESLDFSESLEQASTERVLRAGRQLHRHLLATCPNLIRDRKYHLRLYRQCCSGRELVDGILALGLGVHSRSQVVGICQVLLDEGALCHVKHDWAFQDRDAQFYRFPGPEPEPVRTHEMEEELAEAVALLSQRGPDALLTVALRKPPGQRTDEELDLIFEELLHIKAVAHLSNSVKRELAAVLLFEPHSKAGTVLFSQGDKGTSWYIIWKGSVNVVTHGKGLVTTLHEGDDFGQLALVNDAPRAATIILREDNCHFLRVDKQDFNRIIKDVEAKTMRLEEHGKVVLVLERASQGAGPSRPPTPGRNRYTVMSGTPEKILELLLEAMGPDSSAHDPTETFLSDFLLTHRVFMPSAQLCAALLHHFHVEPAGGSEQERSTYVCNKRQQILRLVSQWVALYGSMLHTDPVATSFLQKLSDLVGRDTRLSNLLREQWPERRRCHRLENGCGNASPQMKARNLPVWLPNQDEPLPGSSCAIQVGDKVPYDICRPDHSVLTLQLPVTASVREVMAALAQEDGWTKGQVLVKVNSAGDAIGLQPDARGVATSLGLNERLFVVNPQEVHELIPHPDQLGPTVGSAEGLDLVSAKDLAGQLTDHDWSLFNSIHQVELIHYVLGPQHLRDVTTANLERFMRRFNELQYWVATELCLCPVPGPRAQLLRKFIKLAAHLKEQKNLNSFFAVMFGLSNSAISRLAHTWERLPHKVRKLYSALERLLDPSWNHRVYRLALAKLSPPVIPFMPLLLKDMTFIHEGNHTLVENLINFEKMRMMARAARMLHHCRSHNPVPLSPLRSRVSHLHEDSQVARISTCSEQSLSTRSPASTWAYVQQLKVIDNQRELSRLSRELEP

NS(=O)(=O)c1ccc(N/N=C/c2ccc(C(=O)O)cc2)c([N+](=O)[O-])c1
inactive: all assays above

Cc1ccc2c(CC(=O)OCc3cc(=O)n4c(n3)sc3ccccc34)coc2c1
inactive: all assays above

COC1=C/C(=C/c2c(N)n3nc(-c4ccc(C)cc4)sc3nc2=O)C=CC1=O
inactive: all assays above

Cc1ccccc1-c1ccc(CN2C(C(C)C)C(=O)N(Cc3cn(CCC4OCCO4)nn3)CCS2(=O)=O)cc1 (stereo unspecified)
inactive: all assays above
